From PubChem BioAssay
For part of these data: Potency and affinity values are given separately. The source made the active and inactive calls.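 How the source made its calls, unless noted: active means compound raising the membrane signal above positive-control mean plus 3 SD in both repeats, and a primary screen hit; inactive means the rest.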

Experiments:
[1] = system: TRPC4 beta (transient receptor potential cation channel C4), mouse; experiment: activators of mouse TRPC4 channel, confirmation, cell-based, Fluo4 calcium, HEK293 TRPC4beta/mu-opioid, duplicates, 10 µM (AID 2426;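 active means fluorescence ratio normalized to control raised more than 50% in primary screen plus both repeat runs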); details: Fluo4 calcium fluorescence, at 10 µM; active compounds read high
[2] = system: transient receptor potential cation channel C4 beta (TRPC4), mouse; experiment: activators of mouse TRPC4 channel, confirmation, cell-based, second round, Fluo4, HEK293 TRPC4beta/mu-opioid, 1 µM (AID 2461;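 active means primary screen active and over 50% activation in each of two duplicate runs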); details: Fluo4 calcium fluorescence, at 1 µM; active compounds read high
[3] = system: TRPC4 (transient receptor potential cation channel C4 beta), mouse; experiment: positive allosteric modulators of mouse TRPC4, confirmation, cell-based, second round, Fluo-4, HEK293 TRPC4beta/mu-opioid, 1 µM (AID 2554;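 active means primary screen hit whose fluorescence ratio, in both repeats, exceeds the weak agonist control mean by 3 SD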); details: DAMGO EC20, Fluo-4 calcium flux, at 1 µM; active compounds read high
[4] = system: TRPC4 beta (transient receptor potential cation channel C4), mouse; experiment: positive allosteric modulators of mouse TRPC4, confirmation, cell-based, Fluo-4, HEK293 TRPC4beta/mu-opioid (AID 2555;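 active means primary screen hit whose calcium fluorescence ratio, in both repeats, exceeds the weak agonist control mean by 3 SD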); details: DAMGO EC20, Fluo-4 calcium flux, at 10 µM; active compounds read high
[5] = biological target: Short transient receptor potential channel 4 (Mus musculus) (UniProt Q9QUQ5); experiment: inhibitors of mouse TRPC4 channel, confirmation, cell-based, Fluo4, HEK293 TRPC4beta/mu-opioid (AID 2636;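 active means calcium signal cut by more than 3 SD below the full-agonist control yet still positive, in both repeats and the earlier primary screen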); details: DAMGO, Fluo4 calcium flux, at 10 µM; active compounds read high
[6] = biological target: Short transient receptor potential channel 4 (Mus musculus) (UniProt Q9QUQ5); experiment: inhibitors of mouse TRPC4 channel, confirmation, cell-based, second round, Fluo4, HEK293 TRPC4beta/mu-opioid, 1 µM (AID 2637;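 active means calcium signal ratio cut to more than 3 SD under the fully stimulated control mean yet still positive, in both repeats and the primary screen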); details: Fluo4 calcium flux, DAMGO, at 1 µM; active compounds read high
[7] = biological target: Short transient receptor potential channel 4 (Mus musculus) (UniProt Q9QUQ5); experiment: mouse TRPC4 channel activators, dose response, cell-based, HEK293 TRPC4/mu-opioid, Fluo-4 calcium (AID 434937;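 active means primary screen activator hit with a dose response curve and TRPC4 channel activation at any tested dose; inactive means no activation, no dose response, or not a primary hit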)
[8] = biological target: Short transient receptor potential channel 4 (Mus musculus) (UniProt Q9QUQ5); experiment: TRPC4 positive allosteric modulators, dose response, cell-based, HEK293 TRPC4/mu-opioid, Fluo-4 calcium, EC20 DAMGO (AID 434941;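 active means earlier screen potentiator hit that boosts the TRPC4 ion channel at some dose, with a dose response; inactive means no potentiation, no dose response, or not a prior hit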;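 further: calcium entry triggered by an EC20 dose of DAMGO at the co-expressed mu-opioid receptor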)
[9] = biological target: Short transient receptor potential channel 4 (Mus musculus) (UniProt Q9QUQ5); experiment: mouse TRPC4 channel inhibitors, dose response, cell-based, HEK293 TRPC4/mu-opioid, Fluo-4 calcium (AID 434942;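 active means primary screen inhibitor hit that blocks the TRPC4 channel at some tested dose, yielding a dose curve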)
[10] = biological target: Short transient receptor potential channel 6 (Mus musculus) (UniProt Q61143); experiment: inhibition of mouse TRPC6 channel, confirmation, selectivity assay for TRPC4 inhibitor project, cell-based, HEK293, membrane potential dye, duplicate (AID 434948;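 active means active in primary screen and both duplicates, each dropping signal beyond three positive-control SD with fluorescence still positive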); details: HEK293 TRPC6, membrane potential dye fluorescence, at 10 µM, stimulated with maximal-effect acetylcholine; active compounds read high
[11] = biological target: Short transient receptor potential channel 6 (Mus musculus) (UniProt Q61143); experiment: activation of mouse TRPC6 channel, confirmation, selectivity assay for TRPC4 activator project, cell-based, HEK293, membrane potential dye, duplicate (AID 434950;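 active means membrane potential signal rise above negative control mean plus 3 SD in both duplicates, also active in the earlier TRPC4 screen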); details: HEK293 TRPC6, membrane potential fluorescence, at 10 µM; active compounds read high
[12] = biological target: Short transient receptor potential channel 6 (Mus musculus) (UniProt Q61143); experiment: TRPC6 potentiation by TRPC4 potentiator hits, confirmation, selectivity assay for TRPC4 potentiator project, HEK293 cells, membrane potential dye, duplicate (AID 434952); details: HEK293 TRPC6, membrane potential dye fluorescence, at 10 µM, maximal acetylcholine added after compound; active compounds read high
[13] = biological target: Short transient receptor potential channel 4 (Mus musculus) (UniProt Q9QUQ5); experiment: calcium flux activators in TRPC4/5HT1a cells, counter-screen for TRPC4 activator project, cell-based, second counter screen, HEK293 TRPC4/5HT1a, Fluo-4 (AID 434977;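 active means calcium signal rise above buffer-control mean plus 5 SD in both duplicates, and also a hit in the primary screen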); details: Fluo-4 calcium flux, at 10 µM; active compounds read high
[14] = calcium flux inhibitors in TRPC4/5HT1a cells, confirmation, counter-screen for TRPC4 inhibitor project, cell-based, second counter screen, HEK293 TRPC4/5HT1a, Fluo-4 (AID 434978;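 active means primary screen active whose calcium signal fell more than 3 SD beyond the full-serotonin control mean in both duplicate plates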;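 further: serotonin given first at submaximal then at maximal dose after compound preincubation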); details: Fluo-4 calcium flux, at 10 µM, serotonin added to trigger calcium flux; active compounds read high
[15] = system: TRPC4 (mouse), co-expressed with 5HT1a in HEK293; experiment: calcium flux potentiators in TRPC4/5HT1a cells, confirmation, counter-screen for TRPC4 potentiator project, cell-based, second counter screen, HEK293 TRPC4/5HT1a, Fluo-4 (AID 434979;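 active means signal rise over 3 SD above mean of control wells given weak agonist, in both repeats and first screen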); details: Fluo-4 calcium flux, at 10 µM, serotonin added at its EC20 dose; active compounds read high
[16] = calcium flux activation in mu-opioid HEK293 cells, confirmation, counter-screen for TRPC4 activator project, cell-based, HEK293 mu-opioid receptor line (AID 449723;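 active means hit in primary screen, with calcium signal over 5 SD above buffer well mean in both duplicates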;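 further: counter screen cells carry the mu-opioid receptor alone and lack TRPC4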); details: Fluo-4 calcium fluorescence, at 10 µM; active compounds read high
[17] = calcium flux enhancement in mu-opioid HEK293 cells, confirmation, counter-screen for TRPC4 allosteric potentiator project, cell-based, HEK293 mu-opioid receptor line (AID 449724;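 active means calcium signal rise more than 3 SD above the low-dose agonist control mean, in both duplicate plates and the primary screen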); details: Fluo-4 calcium flux, at 10 µM, compound added before EC20 DAMGO stimulus; active compounds read high

Sequence of Short transient receptor potential channel 4 (Mus musculus) (Q9QUQ5 whole entry, looked up): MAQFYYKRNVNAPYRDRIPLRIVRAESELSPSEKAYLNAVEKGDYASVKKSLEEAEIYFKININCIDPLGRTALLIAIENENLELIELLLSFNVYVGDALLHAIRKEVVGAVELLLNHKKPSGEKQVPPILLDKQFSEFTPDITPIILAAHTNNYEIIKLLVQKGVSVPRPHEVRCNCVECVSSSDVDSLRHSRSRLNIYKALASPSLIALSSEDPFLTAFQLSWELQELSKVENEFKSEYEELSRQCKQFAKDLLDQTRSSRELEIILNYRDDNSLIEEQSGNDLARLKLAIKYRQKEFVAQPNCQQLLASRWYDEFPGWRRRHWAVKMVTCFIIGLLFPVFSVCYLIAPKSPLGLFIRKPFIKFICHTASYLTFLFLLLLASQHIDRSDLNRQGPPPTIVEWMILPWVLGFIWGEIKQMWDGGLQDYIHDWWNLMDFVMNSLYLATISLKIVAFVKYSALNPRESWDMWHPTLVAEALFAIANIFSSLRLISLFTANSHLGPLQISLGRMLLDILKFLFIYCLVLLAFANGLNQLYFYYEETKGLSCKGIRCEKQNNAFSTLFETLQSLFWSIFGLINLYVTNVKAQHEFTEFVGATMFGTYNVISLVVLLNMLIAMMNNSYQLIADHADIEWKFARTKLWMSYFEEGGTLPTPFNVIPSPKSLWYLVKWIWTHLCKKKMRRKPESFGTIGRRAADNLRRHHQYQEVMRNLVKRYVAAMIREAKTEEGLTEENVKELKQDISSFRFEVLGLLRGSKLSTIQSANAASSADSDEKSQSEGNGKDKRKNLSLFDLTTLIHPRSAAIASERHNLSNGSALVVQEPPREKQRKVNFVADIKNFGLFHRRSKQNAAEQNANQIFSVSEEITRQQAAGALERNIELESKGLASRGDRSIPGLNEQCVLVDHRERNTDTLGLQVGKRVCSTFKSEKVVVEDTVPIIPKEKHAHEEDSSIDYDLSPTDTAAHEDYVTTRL
Sequence of Short transient receptor potential channel 6 (Mus musculus) (Q61143 whole entry, looked up): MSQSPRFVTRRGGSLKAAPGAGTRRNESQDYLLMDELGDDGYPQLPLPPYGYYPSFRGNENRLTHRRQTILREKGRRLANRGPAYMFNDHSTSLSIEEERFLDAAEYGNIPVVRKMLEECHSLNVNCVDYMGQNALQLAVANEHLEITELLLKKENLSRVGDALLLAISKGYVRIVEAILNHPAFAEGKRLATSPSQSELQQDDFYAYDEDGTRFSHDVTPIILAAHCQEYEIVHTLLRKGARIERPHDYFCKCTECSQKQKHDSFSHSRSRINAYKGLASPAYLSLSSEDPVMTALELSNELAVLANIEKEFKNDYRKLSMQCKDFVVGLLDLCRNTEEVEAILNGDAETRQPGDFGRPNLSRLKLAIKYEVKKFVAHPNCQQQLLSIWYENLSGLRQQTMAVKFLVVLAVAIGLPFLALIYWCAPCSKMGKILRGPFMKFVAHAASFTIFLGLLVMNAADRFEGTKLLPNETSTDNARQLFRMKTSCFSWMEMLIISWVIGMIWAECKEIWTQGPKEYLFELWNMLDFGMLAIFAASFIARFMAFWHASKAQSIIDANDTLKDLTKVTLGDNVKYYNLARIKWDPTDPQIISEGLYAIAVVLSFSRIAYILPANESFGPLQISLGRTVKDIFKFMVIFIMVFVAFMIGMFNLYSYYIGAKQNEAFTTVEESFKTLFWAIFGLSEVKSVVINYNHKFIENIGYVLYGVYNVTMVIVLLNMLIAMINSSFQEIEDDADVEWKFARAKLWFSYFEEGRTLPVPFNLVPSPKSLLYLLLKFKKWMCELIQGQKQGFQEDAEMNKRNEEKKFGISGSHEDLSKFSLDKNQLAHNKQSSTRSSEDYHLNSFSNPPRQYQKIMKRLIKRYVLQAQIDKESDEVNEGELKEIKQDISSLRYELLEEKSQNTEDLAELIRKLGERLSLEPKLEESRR

| Structure (SMILES) | outcome [1] | outcome [2] | outcome [3] | potentiation [4] | outcome [5] | outcome [6] | outcome [7] | outcome [8] | outcome [9] | outcome [10] | outcome [11] | outcome [12] | outcome [13] | outcome [14] | potentiation [15] | outcome [16] | outcome [17] | outcome [4] | outcome [15] | potentiation [3] |
| --- | --- | --- | --- | --- | --- | --- | --- | --- | --- | --- | --- | --- | --- | --- | --- | --- | --- | --- | --- | --- |
| CCOc1ccccc1C(=O)NCCc1cnc[nH]1 | inactive | inactive | inactive | 10% (active) | inactive | inactive | inactive | inactive | inactive | inactive | inactive | inactive | inactive | inactive | 16.9% (active) | inactive | inactive |  |  |  |
| CCN(CC)CCSc1nnc2c3ccccc3n(Cc3ccccc3)c2n1 | inactive | inactive | inactive |  | inactive | inactive | inactive | inactive | inactive | inactive | inactive | inactive | inactive | inactive |  | inactive | inactive | inactive | inactive |  |
| Cc1ccc(SC(CC(=O)c2ccc(C(C)(C)C)cc2)C(=O)O)cc1 (stereo not given) | inactive | inactive | inactive |  | inactive | inactive | inactive | inactive | inactive | inactive | inactive | inactive | inactive | inactive |  | inactive | inactive | inactive | inactive |  |
| OCCNc1nc(Nc2ccccc2)nc2ccccc12 | inactive | inactive | inactive |  | inactive | inactive | inactive | inactive | inactive | inactive | inactive | inactive | inactive | inactive |  | inactive | inactive | inactive | inactive |  |
| COc1ccc(C(=O)N2CCN(c3c(C)cccc3C)CC2)cc1OC | inactive | inactive | inactive |  | inactive | inactive | inactive | inactive | inactive | inactive | inactive | inactive | inactive | inactive | 15% (active) | inactive | inactive | inactive |  |  |
| Cc1ccc(Nc2nc3ccccc3[nH]2)nc1 | inactive | inactive | inactive |  | inactive | inactive | inactive | inactive | inactive | inactive | inactive | inactive | inactive | inactive |  | inactive | inactive | inactive | inactive |  |
| Cc1ccc(-c2cc(C(=O)NCCCN3CCCC3)c3ccccc3n2)cc1C | inactive | inactive | inactive |  | inactive | inactive | inactive | inactive | inactive | inactive | inactive | inactive | inactive | inactive | 17.7% (active) | inactive | inactive | inactive |  |  |
| Cc1ccc(C(=O)C[n+]2cccc3cc(C)ccc32)cc1 | inactive | inactive | inactive |  | inactive | inactive | inactive | inactive | inactive | inactive | inactive | inactive | inactive | inactive |  | inactive | inactive | inactive | inactive |  |
| O=[N+]([O-])c1ccccc1CN1CCN(S(=O)(=O)c2ccccc2)CC1 | inactive | inactive | inactive | 11% (active) | inactive | inactive | inactive | inactive | inactive | inactive | inactive | inactive | inactive | inactive |  | inactive | inactive |  | inactive |  |
| Cc1ccc2oc(C(=O)N3CCC(O)(c4ccccc4)CC3)c(C)c2c1 | inactive | inactive | inactive | 11% (active) | inactive | inactive | inactive | inactive | inactive | inactive | inactive | inactive | inactive | inactive | 27.2% (active) | inactive | inactive |  |  |  |
| Cc1sc2nc(SCC(N)=O)n(C)c(=O)c2c1C | inactive | inactive | inactive | 16% (active) | inactive | inactive | inactive | inactive | inactive | inactive | inactive | inactive | inactive | inactive | 26.5% (active) | inactive | inactive |  |  |  |
| CCN1CCN(c2c(Cl)cccc2NC(=O)c2cccs2)CC1 | inactive | inactive |  |  | inactive | inactive | inactive | inactive | inactive | inactive | inactive | inactive | inactive | inactive | 20.9% (active) | inactive | inactive | inactive |  | 14% (active) |
| Cc1ccc(C)n1-c1ncc(Br)cn1 | inactive | inactive | inactive | 10% (active) | inactive | inactive | inactive | inactive | inactive | inactive | inactive | inactive | inactive | inactive | 31.9% (active) | inactive | inactive |  |  |  |
| c1ccc2c(c1)[nH]c1c(N3CCCC3)ncnc12 | inactive | inactive | inactive |  | inactive | inactive | inactive | inactive | inactive | inactive | inactive | inactive | inactive | inactive |  | inactive | inactive | inactive | inactive |  |
| CCCCCc1ccc(OCCCC[n+]2ccccc2)c(CCCCC)c1 | inactive | inactive | inactive |  | inactive | inactive | inactive | inactive | inactive | inactive | inactive | inactive | inactive | inactive |  | inactive | inactive | inactive | inactive |  |
